# Among all 310,000 compounds or so, about 18,000 (5.8%) were called active. Not shown: some 22% with an inconclusive outcome. This is one part of a sample in which actives are shown more often than they occur. Calls come from the whole dose curve; as a rule, active = well fitted inhibition curve with a large enough effect; inconclusive = small, poorly fitted or top-dose-only effect, or another doubt; inactive = no such curve, though single readings can be large or run the other way.
# Experiment: Primary qHTS for delayed death inhibitors of the malarial parasite plastid, 48 hour incubation
# Details: P. falciparum luciferase growth in erythrocytes; series mostly up to 28.7 µM; activity change, negative = inhibition: at the top concentration
# Summary of the method: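 Erythrocytes infected with P. falciparum carrying an integrated firefly luciferase reporter (2% hematocrit, 0.1% parasitemia final) were exposed to compounds in RPMI 1640 with 0.5% Albumax at 37 C, 5% CO2. Growth inhibition was scored as reduced luminescence.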
# % is set by controls: 0 for no effect and ±100 for the full control effect; potency is the fitted concentration of half-maximal effect.
Compound,"activity change, negative = inhibition",Potency
C[C@H](C(=O)CC(=O)OC(C)(C)C)[C@H](O)c1ccc(C(F)(F)F)cc1,48.5% (inactive),–
Clc1ccc(C2=CSC3=Nc4cccc5cccc(c45)N23)cc1,–,1.85 µM (active)
Cc1ccnc(NC(=O)CCNS(=O)(=O)c2ccc(C)c(C)c2)c1,277% (inactive),–
CC(C)C(c1nnnn1CCc1ccccc1)N1CCN(C(=O)c2ccco2)CC1 (stereo unspecified),-24% (inactive),–
O=[N+]([O-])c1ccc(S(=O)(=O)Nc2cccc(-c3ccc(N4CCCC4)nn3)c2)cc1,17.3% (inactive),–
CCCc1nc(SCC(=O)N2CCCC2)c2c(=O)n(C)c(=O)n(C)c2n1,12.7% (inactive),–
COc1ccc(S(=O)(=O)N2CCC(C(=O)NCCC(=O)NCc3cccc(OC)c3)CC2)cc1,-3.83% (inactive),–
COc1ccc([C@H]2CC(=O)C=C(c3ccc(C)cc3)C2)cc1,13.6% (inactive),–
CCNC(=O)c1cccc(NC(=O)C2CC(=O)N(CCc3ccccc3)C2)c1 (stereo unspecified),18.1% (inactive),–
[2H]C(CCOS(N)(=O)=O)c1ccccc1 (stereo unspecified),33.3% (inactive),–
COc1ccc2cc(C3=CC(=O)C[C@H](c4ccc5c(c4)OCO5)C3)ccc2c1,0% (inactive),–
Cc1cccc(NS(=O)(=O)c2cc(Cl)ccc2Cl)n1,-4.36% (inactive),–
O=c1c([N+](=O)[O-])cccn1Cc1ccc(F)cc1Cl,–,0.37 µM (active)
COc1ccc2cc1Oc1ccc(cc1)C[C@H]1c3cc(c(OC)cc3CCN1C)Oc1c(O)c(OC)cc3c1[C@H](C2)N(C)CC3,–,2.94 µM (active)
N#Cc1ccc(C2=CC(=O)C[C@H](c3ccc(Cl)cc3)C2)cc1,0% (inactive),–
O=C(NCc1ccco1)/C(=C\c1cccc([N+](=O)[O-])c1)NC(=O)c1ccco1,9.51% (inactive),–
COc1ccc(-n2c(O)c(C=NCC(c3ccco3)N3CCCC3)c3ccccc3c2=O)cc1OC (stereo unspecified),–,9.28 µM (active)
CC(=O)c1ccc(NC(=O)c2cc(-c3cccs3)on2)cc1,65.8% (inactive),–
CC(=O)C1=C(C)NC(=O)NC1c1ccc2c(c1)OCO2 (stereo unspecified),-0.218% (inactive),–
O=C(Nc1ccc(-c2cscn2)cc1)C1CCCN(Cc2ccc(CO)o2)C1 (stereo unspecified),8.86% (inactive),–
C[C@H](NC(=O)[C@@H]1Cc2ccccc2CN1C(=O)OC(C)(C)C)C(=O)NC1CCCC1,-22.4% (inactive),–
Cc1ccnc(NS(=O)(=O)c2ccc(NC(=O)c3oc4ccc(F)cc4c3C)cc2)n1,5.71% (inactive),–
Cc1cccc(NC(=O)Cn2cc(C(=O)c3ccco3)c3ccccc32)c1,4.36% (inactive),–
COc1ccc2c(c1OC)C(=O)N(c1ccc(O)cc1)C2,1.26% (inactive),–
CS(=O)(=O)Nc1ccccc1C(=O)OCC(=O)NC1CC1,-14.3% (inactive),–
CC(C)Oc1ccc(Oc2ccc(C(F)(F)F)cn2)cc1,10.1% (inactive),–

Compound,"activity change, negative = inhibition",Potency
CC(=O)N1CCN(CC(c2ccccc2)c2ccccc2)CC1,-29% (inactive),–
COc1cccc(CN(C)CC(=O)NCc2ccccc2Cl)c1OC,-4.79% (inactive),–
COc1cccc(NC(=O)N2C3CCCC2CC(NC(C)=O)C3)c1 (stereo unspecified),5.95% (inactive),–
COC(=O)c1ccc(NC(=O)c2cc(Cl)ccc2OC)cc1,-5.41% [at 5.75 µM] (inactive),–
CCCc1nnc(NC(=O)CCC(=O)NC2CC2)s1,-5.08% (inactive),–
CCCC(C(=O)OCCN(CC)CC)(c1ccccc1)c1ccccc1,–,6.01 µM (active)
CCC(c1nnnn1Cc1ccco1)N(CCc1ccccc1)Cc1cc2cccc(C)c2[nH]c1=O (stereo unspecified),–,11.7 µM (active)
N#Cc1ccc(C(c2ccc(C#N)cc2)n2cncn2)cc1,-10.5% [at 12.8 µM] (inactive),–
O=C(c1cc(-c2cccs2)on1)N1CCCCC1,185% (inactive),–
Cn1c(N2CCOCC2)c(C=O)c2ccccc21,37.2% [at 0.00184 µM] (inactive),–
CCN(CC)C(=O)C(=O)Nc1cccc(Br)c1,70.9% (inactive),–
CCN(C(=O)c1cc([N+](=O)[O-])ccc1NCc1cccnc1)c1ccccc1,-8.89% (inactive),–
COc1ccc(C(O)(C2CCCCC2)C(CN2CCCC2)c2ccccc2)cc1 (stereo unspecified),–,11.7 µM (active)
CC(=O)Oc1cccc(N2C(=O)C3CC=C(Cl)CC3C2=O)c1 (stereo unspecified),–,11.7 µM (active)
CC(Sc1ncnc2c1cnn2-c1ccccc1)C(=O)Nc1ccc(N2CCOCC2)cc1 (stereo unspecified),30.4% (inactive),–
CNC(=O)c1sc(NCc2ccccc2OC)nc1C,12.4% (inactive),–
N#Cc1ccc(Cn2cc(C(=O)c3ccco3)c3ccccc32)cc1,-11.3% (inactive),–
O=C(CC1SC(=Nc2ccccc2)N(Cc2ccccn2)C1=O)Nc1cccc(Cl)c1 (stereo unspecified),–,6.57 µM (active)
Cc1sc2ncnc(N3CCC(C(=O)Nc4ccc(F)cc4Cl)CC3)c2c1C,–,11.7 µM (active)
CCOC(=O)c1nnn(-c2nonc2-n2cccc2)c1CN1CCC(C(=O)OCC)CC1,–,0.185 µM (active)
NC(=O)C1CC(=O)N(c2ccc(OCC(=O)NCc3ccccc3)cc2)C1 (stereo unspecified),5.28% (inactive),–
COc1ccccc1CN(C)C(=O)C1(c2ccc(Cl)cc2)CC1,-29.6% (inactive),–
Cc1ccccc1Nc1c(-c2ccccc2)nc2ncccn12,-20.4% (inactive),–
COc1cc(-c2c(-c3ccc4c(c3)OCO4)noc2C)ccc1F,-12.7% (inactive),–
C=CCn1c(SCC(=O)NCC2CCCO2)nc2sc(C)c(C)c2c1=O (stereo unspecified),11.5% (inactive),–

# Source: PubChem BioAssay AID504832 (National Center for Advancing Translational Sciences (NCATS), 2011)
